# Residue numbers refer to the chain shown, from its start.
# What was measured:
# Assay in all cases: PBM; 200 nM protein, PBS
# Details in all cases: dsDNA, one strand shown
# HESX1 [1] = biological target: HESX1 (Homo sapiens, UniProt Q9UBX0 95-180, R165K)
# HOXB4 [2] = biological target: HOXB4 (Homo sapiens, UniProt P17483 148-234)
# SHOX [3] = biological target: SHOX (Homo sapiens, UniProt O15266 103-189)
# VENTX [4] = biological target: T1, VENTX (Homo sapiens, UniProt O95231 78-163, R121Q)
# T1 sequence: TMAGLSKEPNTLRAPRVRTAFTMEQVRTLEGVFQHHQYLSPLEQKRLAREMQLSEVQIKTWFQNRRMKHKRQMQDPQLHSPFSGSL
# HOXB9 [5] = biological target: HOXB9 (Homo sapiens, UniProt P17482 171-250, T197M)
# Chain of HOXB9 (Homo sapiens, UniProt P17482 171-250, T197M) (P17482 171-250 T197M): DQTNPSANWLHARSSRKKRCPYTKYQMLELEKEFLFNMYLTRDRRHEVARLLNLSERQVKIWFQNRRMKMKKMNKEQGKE
# HOXA4 [6] = biological target: HOXA4 (Homo sapiens, UniProt Q00056 201-287, W262R)
# Chain of HOXA4 (Homo sapiens, UniProt Q00056 201-287, W262R) (Q00056 201-287 W262R): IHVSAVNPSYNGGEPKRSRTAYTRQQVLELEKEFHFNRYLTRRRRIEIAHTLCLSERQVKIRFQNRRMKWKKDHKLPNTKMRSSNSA
# HOXC9 [7] = biological target: HOXC9 (Homo sapiens, UniProt P31274 178-260, K195R)
# Chain of HOXC9 (Homo sapiens, UniProt P31274 178-260, K195R) (P31274 178-260 K195R): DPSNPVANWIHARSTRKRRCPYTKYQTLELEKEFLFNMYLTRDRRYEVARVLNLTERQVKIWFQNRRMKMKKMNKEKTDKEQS
# VENTX [8] = biological target: T2, VENTX (Homo sapiens, UniProt O95231 78-163)
# T2 sequence: T1 sequence with Q44R
# HOXA7 [9] = biological target: HOXA7 (Homo sapiens, UniProt P31268 116-202)
# Chain of HOXA7 (Homo sapiens, UniProt P31268 116-202) (P31268 116-202): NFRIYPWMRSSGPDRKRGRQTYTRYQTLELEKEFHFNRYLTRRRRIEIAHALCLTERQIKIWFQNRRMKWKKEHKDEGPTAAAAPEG
# HOXC10 [10] = biological target: HOXC10 (Homo sapiens, UniProt Q9NYD6 254-340)
# Chain of HOXC10 (Homo sapiens, UniProt Q9NYD6 254-340) (Q9NYD6 254-340): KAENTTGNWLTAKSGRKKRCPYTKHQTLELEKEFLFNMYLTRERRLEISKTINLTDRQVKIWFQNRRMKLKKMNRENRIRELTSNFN
# ALX4 [11] = biological target: ALX4 (Homo sapiens, UniProt Q9H161 200-286)
# Chain of ALX4 (Homo sapiens, UniProt Q9H161 200-286) (Q9H161 200-286): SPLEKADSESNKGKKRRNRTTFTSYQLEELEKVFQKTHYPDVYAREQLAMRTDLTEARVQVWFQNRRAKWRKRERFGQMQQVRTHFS
# PAX4 [12] = biological target: T3, PAX4 (Homo sapiens, UniProt O43316 9-242, R200K)
# T3 sequence: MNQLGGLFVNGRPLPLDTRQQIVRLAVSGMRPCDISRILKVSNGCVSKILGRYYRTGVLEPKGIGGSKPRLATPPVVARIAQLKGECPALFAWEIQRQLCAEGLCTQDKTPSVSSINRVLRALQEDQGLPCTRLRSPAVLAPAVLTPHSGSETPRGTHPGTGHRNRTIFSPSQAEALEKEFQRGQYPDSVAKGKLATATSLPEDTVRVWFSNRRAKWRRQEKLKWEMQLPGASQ
# PRRX1 [13] = biological target: PRRX1 (Homo sapiens, UniProt P54821 80-166, F113S)
# Chain of PRRX1 (Homo sapiens, UniProt P54821 80-166, F113S) (P54821 80-166 F113S): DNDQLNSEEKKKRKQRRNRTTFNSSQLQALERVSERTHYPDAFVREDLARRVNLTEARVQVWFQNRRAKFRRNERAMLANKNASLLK
# VENTX [14] = biological target: T4, VENTX (Homo sapiens, UniProt O95231 78-163, Y115F)
# T4 sequence: T1 sequence with Y38F, Q44R
# PAX4 [15] = biological target: T5, PAX4 (Homo sapiens, UniProt O43316 9-242)
# T5 sequence: T3 sequence with K192R
# HOXB6 [16] = biological target: HOXB6 (Homo sapiens, UniProt P17509 132-218, K202E)
# Chain of HOXB6 (Homo sapiens, UniProt P17509 132-218, K202E) (P17509 132-218 K202E): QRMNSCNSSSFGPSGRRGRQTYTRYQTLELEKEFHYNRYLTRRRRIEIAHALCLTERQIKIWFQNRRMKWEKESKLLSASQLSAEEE
# ALX4 [17] = biological target: ALX4 (Homo sapiens, UniProt Q9H161 200-286, Q225E)
# HESX1 [18] = biological target: HESX1 (Homo sapiens, UniProt Q9UBX0 95-180)
# Chain of HESX1 (Homo sapiens, UniProt Q9UBX0 95-180) (Q9UBX0 95-180): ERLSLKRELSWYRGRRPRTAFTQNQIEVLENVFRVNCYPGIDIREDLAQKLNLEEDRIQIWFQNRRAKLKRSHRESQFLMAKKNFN
# HOXA2 [19] = biological target: HOXA2 (Homo sapiens, UniProt O43364 129-215, R185T)
# Chain of HOXA2 (Homo sapiens, UniProt O43364 129-215, R185T) (O43364 129-215 R185T): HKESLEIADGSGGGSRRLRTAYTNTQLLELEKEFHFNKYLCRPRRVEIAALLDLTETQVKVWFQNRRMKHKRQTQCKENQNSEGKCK
# HOXA4 [20] = biological target: HOXA4 (Homo sapiens, UniProt Q00056 201-287, R217L)
# Chain of HOXA4 (Homo sapiens, UniProt Q00056 201-287, R217L) (Q00056 201-287 R217L): as the sequence (Q00056 201-287 W262R) above, with R17L, R62W counted along it
# HOXB9 [21] = biological target: HOXB9 (Homo sapiens, UniProt P17482 171-250)
# Chain of HOXB9 (Homo sapiens, UniProt P17482 171-250) (P17482 171-250): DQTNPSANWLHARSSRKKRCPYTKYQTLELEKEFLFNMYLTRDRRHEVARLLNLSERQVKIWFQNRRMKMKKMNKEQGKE
# HOXB4 [22] = biological target: HOXB4 (Homo sapiens, UniProt P17483 148-234, V174I)
# Chain of HOXB4 (Homo sapiens, UniProt P17483 148-234, V174I) (P17483 148-234 V174I): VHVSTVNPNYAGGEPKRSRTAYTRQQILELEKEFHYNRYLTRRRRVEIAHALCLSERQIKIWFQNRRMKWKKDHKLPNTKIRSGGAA
# HOXC9 [23] = biological target: HOXC9 (Homo sapiens, UniProt P31274 178-260)
# Chain of HOXC9 (Homo sapiens, UniProt P31274 178-260) (P31274 178-260): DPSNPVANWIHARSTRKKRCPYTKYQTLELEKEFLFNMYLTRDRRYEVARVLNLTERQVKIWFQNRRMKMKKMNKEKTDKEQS
# MSX2 [24] = biological target: MSX2 (Homo sapiens, UniProt P35548 130-214, R199I)
# Chain of MSX2 (Homo sapiens, UniProt P35548 130-214, R199I) (P35548 130-214 R199I): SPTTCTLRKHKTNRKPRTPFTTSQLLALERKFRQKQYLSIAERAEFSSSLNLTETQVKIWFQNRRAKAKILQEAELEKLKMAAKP
# ALX1 [25] = biological target: ALX1 (Homo sapiens, UniProt Q15699 118-204, L144V)
# Chain of ALX1 (Homo sapiens, UniProt Q15699 118-204, L144V) (Q15699 118-204 L144V): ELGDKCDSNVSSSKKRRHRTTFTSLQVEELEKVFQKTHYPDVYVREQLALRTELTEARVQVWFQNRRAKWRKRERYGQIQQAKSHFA
# ALX3 [26] = biological target: ALX3 (Homo sapiens, UniProt O95076 139-225, N203Q)
# Chain of ALX3 (Homo sapiens, UniProt O95076 139-225, N203Q) (O95076 139-225 N203Q): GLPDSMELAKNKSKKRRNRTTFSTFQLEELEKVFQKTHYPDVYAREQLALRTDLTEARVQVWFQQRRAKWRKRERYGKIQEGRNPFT
# PAX4 [27] = biological target: T6, PAX4 (Homo sapiens, UniProt O43316 9-242, R200Q)
# T6 sequence: T3 sequence with K192Q
# SHOX [28] = biological target: SHOX (Homo sapiens, UniProt O15266 103-189, R173C)
# HOXC9 [29] = biological target: HOXC9 (Homo sapiens, UniProt P31274 178-260, R193K)
# Chain of HOXC9 (Homo sapiens, UniProt P31274 178-260, R193K) (P31274 178-260 R193K): as the sequence (P31274 178-260) above, with R16K counted along it
# HOXA2 [30] = biological target: HOXA2 (Homo sapiens, UniProt O43364 129-215, R185K)
# Chain of HOXA2 (Homo sapiens, UniProt O43364 129-215, R185K) (O43364 129-215 R185K): as the sequence (O43364 129-215 R185T) above, with T57K counted along it
# ALX1 [31] = biological target: ALX1 (Homo sapiens, UniProt Q15699 118-204, L144R)
# Chain of ALX1 (Homo sapiens, UniProt Q15699 118-204, L144R) (Q15699 118-204 L144R): as the sequence (Q15699 118-204 L144V) above, with V27R counted along it
# PAX4 [32] = biological target: T7, PAX4 (Homo sapiens, UniProt O43316 9-242, F177V)
# T7 sequence: T3 sequence with F169V, K192R
# HOXA4 [33] = biological target: HOXA4 (Homo sapiens, UniProt Q00056 201-287)
# Chain of HOXA4 (Homo sapiens, UniProt Q00056 201-287) (Q00056 201-287): as the sequence (Q00056 201-287 W262R) above, with R62W counted along it
# HOXC10 [34] = biological target: HOXC10 (Homo sapiens, UniProt Q9NYD6 254-340, K271E)
# Chain of HOXC10 (Homo sapiens, UniProt Q9NYD6 254-340, K271E) (Q9NYD6 254-340 K271E): as the sequence (Q9NYD6 254-340) above, with K18E counted along it
# MSX2 [35] = biological target: MSX2 (Homo sapiens, UniProt P35548 130-214)
# Chain of MSX2 (Homo sapiens, UniProt P35548 130-214) (P35548 130-214): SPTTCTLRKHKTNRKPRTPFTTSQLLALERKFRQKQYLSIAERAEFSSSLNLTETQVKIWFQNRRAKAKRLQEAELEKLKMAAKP
# ALX3 [36] = biological target: ALX3 (Homo sapiens, UniProt O95076 139-225)
# Chain of ALX3 (Homo sapiens, UniProt O95076 139-225) (O95076 139-225): as the sequence (O95076 139-225 N203Q) above, with Q65N counted along it
# PAX4 [37] = biological target: T8, PAX4 (Homo sapiens, UniProt O43316 9-242, F177Y)
# T8 sequence: T3 sequence with F169Y, K192R
# PROP1 [38] = biological target: PROP1 (Homo sapiens, UniProt O75360 56-141)
# Chain of PROP1 (Homo sapiens, UniProt O75360 56-141) (O75360 56-141): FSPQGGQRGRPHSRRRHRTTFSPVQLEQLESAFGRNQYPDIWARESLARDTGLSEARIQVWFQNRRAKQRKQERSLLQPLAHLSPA
# HESX1 [39] = biological target: HESX1 (Homo sapiens, UniProt Q9UBX0 95-180, R109Q)
# Chain of HESX1 (Homo sapiens, UniProt Q9UBX0 95-180, R109Q) (Q9UBX0 95-180 R109Q): as the sequence (Q9UBX0 95-180) above, with R15Q counted along it
# PROP1 [40] = biological target: PROP1 (Homo sapiens, UniProt O75360 56-141, R99H)
# Chain of PROP1 (Homo sapiens, UniProt O75360 56-141, R99H) (O75360 56-141 R99H): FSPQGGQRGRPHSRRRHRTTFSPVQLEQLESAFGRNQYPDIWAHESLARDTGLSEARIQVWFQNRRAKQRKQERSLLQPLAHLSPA
# VAX1 [41] = biological target: VAX1 (Homo sapiens, UniProt Q5SQQ9 86-172)
# Chain of VAX1 (Homo sapiens, UniProt Q5SQQ9 86-172) (Q5SQQ9 86-172): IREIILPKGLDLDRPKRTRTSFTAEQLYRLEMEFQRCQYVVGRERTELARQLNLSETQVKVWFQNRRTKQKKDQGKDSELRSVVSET
# ALX3 [42] = biological target: ALX3 (Homo sapiens, UniProt O95076 139-225, L168Q)
# Chain of ALX3 (Homo sapiens, UniProt O95076 139-225, L168Q) (O95076 139-225 L168Q): as the sequence (O95076 139-225 N203Q) above, with L30Q, Q65N counted along it
# HESX1 [43] = biological target: HESX1 (Homo sapiens, UniProt Q9UBX0 95-180, P111T)
# HOXB9 [44] = biological target: HOXB9 (Homo sapiens, UniProt P17482 171-250, R186Q)
# Chain of HOXB9 (Homo sapiens, UniProt P17482 171-250, R186Q) (P17482 171-250 R186Q): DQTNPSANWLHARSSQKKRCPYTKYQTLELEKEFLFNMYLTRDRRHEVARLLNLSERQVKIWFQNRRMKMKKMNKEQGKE
# HOXC9 [45] = biological target: HOXC9 (Homo sapiens, UniProt P31274 178-260, R222W)
# Chain of HOXC9 (Homo sapiens, UniProt P31274 178-260, R222W) (P31274 178-260 R222W): as the sequence (P31274 178-260) above, with R45W counted along it
# ALX3 [46] = biological target: ALX3 (Homo sapiens, UniProt O95076 139-225, L168V)
# Chain of ALX3 (Homo sapiens, UniProt O95076 139-225, L168V) (O95076 139-225 L168V): as the sequence (O95076 139-225 N203Q) above, with L30V, Q65N counted along it
# PROP1 [47] = biological target: PROP1 (Homo sapiens, UniProt O75360 56-141, F88S)
# Chain of PROP1 (Homo sapiens, UniProt O75360 56-141, F88S) (O75360 56-141 F88S): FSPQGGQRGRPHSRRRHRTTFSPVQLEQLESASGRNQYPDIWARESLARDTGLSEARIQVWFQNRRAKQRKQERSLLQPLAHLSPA
# MSX2 [48] = biological target: MSX2 (Homo sapiens, UniProt P35548 130-214, F161Y)
# Chain of MSX2 (Homo sapiens, UniProt P35548 130-214, F161Y) (P35548 130-214 F161Y): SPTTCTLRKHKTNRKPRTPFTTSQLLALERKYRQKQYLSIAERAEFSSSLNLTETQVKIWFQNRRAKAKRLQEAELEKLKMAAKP
# HESX1 [49] = biological target: HESX1 (Homo sapiens, UniProt Q9UBX0 95-180, F115L)
# Chain of HESX1 (Homo sapiens, UniProt Q9UBX0 95-180, F115L) (Q9UBX0 95-180 F115L): as the sequence (Q9UBX0 95-180) above, with F21L counted along it
# VAX1 [50] = biological target: VAX1 (Homo sapiens, UniProt Q5SQQ9 86-172, T142I)
# Chain of VAX1 (Homo sapiens, UniProt Q5SQQ9 86-172, T142I) (Q5SQQ9 86-172 T142I): as the sequence (Q5SQQ9 86-172) above, with T57I counted along it
# PAX4 [51] = biological target: T9, PAX4 (Homo sapiens, UniProt O43316 9-242, R227W)
# T9 sequence: T3 sequence with K192R, R219W
# HOXA2 [52] = biological target: HOXA2 (Homo sapiens, UniProt O43364 129-215, Y150S)
# HOXA7 [53] = biological target: HOXA7 (Homo sapiens, UniProt P31268 116-202, W177C)
# ALX1 [54] = biological target: ALX1 (Homo sapiens, UniProt Q15699 118-204)
# Chain of ALX1 (Homo sapiens, UniProt Q15699 118-204) (Q15699 118-204): as the sequence (Q15699 118-204 L144V) above, with V27L counted along it
# HOXA4 [55] = biological target: HOXA4 (Homo sapiens, UniProt Q00056 201-287, W262F)
# Chain of HOXA4 (Homo sapiens, UniProt Q00056 201-287, W262F) (Q00056 201-287 W262F): as the sequence (Q00056 201-287 W262R) above, with R62F counted along it
# ALX3 [56] = biological target: ALX3 (Homo sapiens, UniProt O95076 139-225, N203S)
# Chain of ALX3 (Homo sapiens, UniProt O95076 139-225, N203S) (O95076 139-225 N203S): as the sequence (O95076 139-225 N203Q) above, with Q65S counted along it
# PRRX1 [57] = biological target: PRRX1 (Homo sapiens, UniProt P54821 80-166)
# Chain of PRRX1 (Homo sapiens, UniProt P54821 80-166) (P54821 80-166): as the sequence (P54821 80-166 F113S) above, with S34F counted along it
# HOXA2 [58] = biological target: HOXA2 (Homo sapiens, UniProt O43364 129-215)
# Chain of HOXA2 (Homo sapiens, UniProt O43364 129-215) (O43364 129-215): as the sequence (O43364 129-215 R185T) above, with T57R counted along it
# VAX1 [59] = biological target: VAX1 (Homo sapiens, UniProt Q5SQQ9 86-172, K157R)
# Chain of VAX1 (Homo sapiens, UniProt Q5SQQ9 86-172, K157R) (Q5SQQ9 86-172 K157R): as the sequence (Q5SQQ9 86-172) above, with K72R counted along it
# HOXB6 [60] = biological target: HOXB6 (Homo sapiens, UniProt P17509 132-218)
# Chain of HOXB6 (Homo sapiens, UniProt P17509 132-218) (P17509 132-218): as the sequence (P17509 132-218 K202E) above, with E71K counted along it
# Chain of HESX1 (Homo sapiens, UniProt Q9UBX0 95-180, R165K) (Q9UBX0 95-180 R165K): as the sequence (Q9UBX0 95-180) above, with R71K counted along it
# Chain of SHOX (Homo sapiens, UniProt O15266 103-189) (O15266 103-189): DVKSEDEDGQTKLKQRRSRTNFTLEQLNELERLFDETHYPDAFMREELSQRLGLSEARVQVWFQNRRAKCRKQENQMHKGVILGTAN
# Chain of HOXB4 (Homo sapiens, UniProt P17483 148-234) (P17483 148-234): as the sequence (P17483 148-234 V174I) above, with I27V counted along it
sequence,measurement,setting,value
AATTAATT,binding signal,HESX1 [1],"13.4 upbm affinity estimate (log intensity, higher = more binding, comparable within an allelic series)"
same,binding signal,HOXB4 [2],"13.4 upbm affinity estimate (log intensity, higher = more binding, comparable within an allelic series)"
same,binding signal,SHOX [3],"12.8 upbm affinity estimate (log intensity, higher = more binding, comparable within an allelic series)"
same,binding signal,VENTX [4],"12.1 upbm affinity estimate (log intensity, higher = more binding, comparable within an allelic series)"
same,binding signal,HOXB9 [5],"10.3 upbm affinity estimate (log intensity, higher = more binding, comparable within an allelic series)"
same,binding signal,HOXA4 [6],"10.8 upbm affinity estimate (log intensity, higher = more binding, comparable within an allelic series)"
same,binding signal,HOXC9 [7],"12.9 upbm affinity estimate (log intensity, higher = more binding, comparable within an allelic series)"
same,binding signal,VENTX [8],"12.5 upbm affinity estimate (log intensity, higher = more binding, comparable within an allelic series)"
same,binding signal,HOXA7 [9],"11.9 upbm affinity estimate (log intensity, higher = more binding, comparable within an allelic series)"
same,binding signal,HOXC10 [10],"12.2 upbm affinity estimate (log intensity, higher = more binding, comparable within an allelic series)"
same,binding signal,ALX4 [11],"14.7 upbm affinity estimate (log intensity, higher = more binding, comparable within an allelic series)"
same,binding signal,PAX4 [12],"12.1 upbm affinity estimate (log intensity, higher = more binding, comparable within an allelic series)"
same,binding signal,PRRX1 [13],"11.8 upbm affinity estimate (log intensity, higher = more binding, comparable within an allelic series)"
same,binding signal,VENTX [14],"11.8 upbm affinity estimate (log intensity, higher = more binding, comparable within an allelic series)"
same,binding signal,PAX4 [15],"12.7 upbm affinity estimate (log intensity, higher = more binding, comparable within an allelic series)"
same,binding signal,HOXB6 [16],"10.2 upbm affinity estimate (log intensity, higher = more binding, comparable within an allelic series)"
same,binding signal,ALX4 [17],"14.3 upbm affinity estimate (log intensity, higher = more binding, comparable within an allelic series)"
same,binding signal,HESX1 [18],"13.2 upbm affinity estimate (log intensity, higher = more binding, comparable within an allelic series)"
same,binding signal,HOXA2 [19],"13.4 upbm affinity estimate (log intensity, higher = more binding, comparable within an allelic series)"
same,binding signal,HOXA4 [20],"12.8 upbm affinity estimate (log intensity, higher = more binding, comparable within an allelic series)"
same,binding signal,HOXB9 [21],"12.2 upbm affinity estimate (log intensity, higher = more binding, comparable within an allelic series)"
same,binding signal,HOXB4 [22],"14.1 upbm affinity estimate (log intensity, higher = more binding, comparable within an allelic series)"
same,binding signal,HOXC9 [23],"12.8 upbm affinity estimate (log intensity, higher = more binding, comparable within an allelic series)"
same,binding signal,MSX2 [24],"13.3 upbm affinity estimate (log intensity, higher = more binding, comparable within an allelic series)"
same,binding signal,ALX1 [25],"12.4 upbm affinity estimate (log intensity, higher = more binding, comparable within an allelic series)"
same,binding signal,ALX3 [26],"8.51 upbm affinity estimate (log intensity, higher = more binding, comparable within an allelic series)"
same,binding signal,PAX4 [27],"12.8 upbm affinity estimate (log intensity, higher = more binding, comparable within an allelic series)"
same,binding signal,SHOX [28],"10.3 upbm affinity estimate (log intensity, higher = more binding, comparable within an allelic series)"
same,binding signal,HOXC9 [29],"12.8 upbm affinity estimate (log intensity, higher = more binding, comparable within an allelic series)"
same,binding signal,HOXA2 [30],"13.5 upbm affinity estimate (log intensity, higher = more binding, comparable within an allelic series)"
same,binding signal,ALX1 [31],"12 upbm affinity estimate (log intensity, higher = more binding, comparable within an allelic series)"
same,binding signal,PAX4 [32],"10.9 upbm affinity estimate (log intensity, higher = more binding, comparable within an allelic series)"
same,binding signal,HOXA4 [33],"14 upbm affinity estimate (log intensity, higher = more binding, comparable within an allelic series)"
same,binding signal,HOXC10 [34],"12.2 upbm affinity estimate (log intensity, higher = more binding, comparable within an allelic series)"
same,binding signal,MSX2 [35],"14.1 upbm affinity estimate (log intensity, higher = more binding, comparable within an allelic series)"
same,binding signal,ALX3 [36],"13 upbm affinity estimate (log intensity, higher = more binding, comparable within an allelic series)"
same,binding signal,PAX4 [37],"11.6 upbm affinity estimate (log intensity, higher = more binding, comparable within an allelic series)"
same,binding signal,PROP1 [38],"12.1 upbm affinity estimate (log intensity, higher = more binding, comparable within an allelic series)"
same,binding signal,HESX1 [39],"10.3 upbm affinity estimate (log intensity, higher = more binding, comparable within an allelic series)"
same,binding signal,PROP1 [40],"12.2 upbm affinity estimate (log intensity, higher = more binding, comparable within an allelic series)"
same,binding signal,VAX1 [41],"13.3 upbm affinity estimate (log intensity, higher = more binding, comparable within an allelic series)"
same,binding signal,ALX3 [42],"11.3 upbm affinity estimate (log intensity, higher = more binding, comparable within an allelic series)"
same,binding signal,HESX1 [43],"11.8 upbm affinity estimate (log intensity, higher = more binding, comparable within an allelic series)"
same,binding signal,HOXB9 [44],"11.9 upbm affinity estimate (log intensity, higher = more binding, comparable within an allelic series)"
same,binding signal,HOXC9 [45],"11.2 upbm affinity estimate (log intensity, higher = more binding, comparable within an allelic series)"
same,binding signal,ALX3 [46],"10.9 upbm affinity estimate (log intensity, higher = more binding, comparable within an allelic series)"
same,binding signal,PROP1 [47],"8.05 upbm affinity estimate (log intensity, higher = more binding, comparable within an allelic series)"
same,binding signal,MSX2 [48],"13.8 upbm affinity estimate (log intensity, higher = more binding, comparable within an allelic series)"
same,binding signal,HESX1 [49],"8.57 upbm affinity estimate (log intensity, higher = more binding, comparable within an allelic series)"
same,binding signal,VAX1 [50],"13.2 upbm affinity estimate (log intensity, higher = more binding, comparable within an allelic series)"
same,binding signal,PAX4 [51],"11.3 upbm affinity estimate (log intensity, higher = more binding, comparable within an allelic series)"
same,binding signal,HOXA2 [52],"11 upbm affinity estimate (log intensity, higher = more binding, comparable within an allelic series)"
same,binding signal,HOXA7 [53],"8.91 upbm affinity estimate (log intensity, higher = more binding, comparable within an allelic series)"
same,binding signal,ALX1 [54],"13 upbm affinity estimate (log intensity, higher = more binding, comparable within an allelic series)"
same,binding signal,HOXA4 [55],"12.2 upbm affinity estimate (log intensity, higher = more binding, comparable within an allelic series)"
same,binding signal,ALX3 [56],"8.78 upbm affinity estimate (log intensity, higher = more binding, comparable within an allelic series)"
same,binding signal,PRRX1 [57],"13.6 upbm affinity estimate (log intensity, higher = more binding, comparable within an allelic series)"
same,binding signal,HOXA2 [58],"12.8 upbm affinity estimate (log intensity, higher = more binding, comparable within an allelic series)"
same,binding signal,VAX1 [59],"13.1 upbm affinity estimate (log intensity, higher = more binding, comparable within an allelic series)"
same,binding signal,HOXB6 [60],"12.4 upbm affinity estimate (log intensity, higher = more binding, comparable within an allelic series)"

# From PMC11006913
